The record followed here is ChEMBL document CHEMBL1961873, “Compounds: GSK PKIS; Assays: Nanosyn kinase panel” (2012).

As usually defined, the inhibition is the change of the read-out against control, counted positive when it falls.

Chain of Tyrosine-protein kinase receptor UFO (Homo sapiens) (P30530 whole entry): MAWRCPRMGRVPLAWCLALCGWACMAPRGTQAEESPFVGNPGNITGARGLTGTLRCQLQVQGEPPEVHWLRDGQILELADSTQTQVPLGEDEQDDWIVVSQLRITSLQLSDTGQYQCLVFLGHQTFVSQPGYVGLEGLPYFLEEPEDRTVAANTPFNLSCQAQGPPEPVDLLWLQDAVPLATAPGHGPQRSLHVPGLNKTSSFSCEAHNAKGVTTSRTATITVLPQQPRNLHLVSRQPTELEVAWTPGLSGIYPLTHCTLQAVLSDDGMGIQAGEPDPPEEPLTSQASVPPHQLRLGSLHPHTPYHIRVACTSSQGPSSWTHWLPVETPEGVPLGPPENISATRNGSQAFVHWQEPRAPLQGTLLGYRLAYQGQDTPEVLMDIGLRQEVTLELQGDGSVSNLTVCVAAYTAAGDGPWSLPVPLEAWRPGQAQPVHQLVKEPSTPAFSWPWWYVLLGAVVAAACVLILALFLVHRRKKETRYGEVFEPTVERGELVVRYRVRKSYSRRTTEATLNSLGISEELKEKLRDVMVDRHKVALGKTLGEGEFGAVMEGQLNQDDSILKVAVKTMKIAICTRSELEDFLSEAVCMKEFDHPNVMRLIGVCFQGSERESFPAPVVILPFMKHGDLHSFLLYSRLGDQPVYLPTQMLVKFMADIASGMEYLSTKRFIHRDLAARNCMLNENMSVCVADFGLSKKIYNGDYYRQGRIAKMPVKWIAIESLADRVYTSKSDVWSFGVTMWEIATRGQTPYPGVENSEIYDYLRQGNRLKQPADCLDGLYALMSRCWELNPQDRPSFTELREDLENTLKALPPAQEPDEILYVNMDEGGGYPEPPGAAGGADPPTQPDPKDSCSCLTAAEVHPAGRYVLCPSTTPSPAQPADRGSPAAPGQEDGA

The first assay addresses Tyrosine-protein kinase receptor UFO (Homo sapiens) (UniProt P30530). Particulars: at 1 µM.
As to `COc1cc2c(cc1Nc1nc(Nc3ccsc3C(N)=O)c3cc[nH]c3n1)N(C(=O)CN(C)C)CCC2(C)C`, the inhibition came out at 85.5%.

Consider `CCc1nn2ncccc2c1-c1ccnc(NC2CC2)n1`, for which the inhibition is -2.77%.

Regarding `Cc1ccc(O)cc1Nc1ccnc2cc(-c3ccccn3)ccc12`, the inhibition was -6.05%.

The target in another assay is Tyrosine-protein kinase Blk (Homo sapiens) (UniProt P51451). Particulars: at 0.1 µM.
Chain of Tyrosine-protein kinase Blk (Homo sapiens) (P51451 2-505 limits assumed): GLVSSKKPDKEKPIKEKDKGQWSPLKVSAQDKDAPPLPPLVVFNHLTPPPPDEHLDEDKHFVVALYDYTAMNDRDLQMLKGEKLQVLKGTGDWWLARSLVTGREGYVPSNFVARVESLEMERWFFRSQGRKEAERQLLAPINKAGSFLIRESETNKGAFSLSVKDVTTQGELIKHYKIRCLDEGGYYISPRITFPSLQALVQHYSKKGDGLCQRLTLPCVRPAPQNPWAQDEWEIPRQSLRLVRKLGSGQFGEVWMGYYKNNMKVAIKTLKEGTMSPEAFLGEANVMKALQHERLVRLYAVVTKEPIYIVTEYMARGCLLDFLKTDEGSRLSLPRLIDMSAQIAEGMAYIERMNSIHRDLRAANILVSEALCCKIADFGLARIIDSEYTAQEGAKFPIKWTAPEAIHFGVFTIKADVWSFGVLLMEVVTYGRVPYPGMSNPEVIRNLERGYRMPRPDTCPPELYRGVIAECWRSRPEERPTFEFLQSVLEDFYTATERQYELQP
On to `CNC(=O)c1cccc(C#Cc2cncnc2Nc2ccc(OCc3cccc(F)c3)c(Cl)c2)c1`, for which the inhibition came out at 1.53%.

As to `Fc1ccc(-c2cc(-c3c[nH]nc3-c3ccccn3)ccn2)cc1`, the inhibition turned out to be 2.97%.

As to `CN1CCC(n2cnc(-c3ccc(F)cc3)c2-c2ccnc(Nc3ccccc3)n2)CC1`, the inhibition was determined as 2.74%.

`CCn1c(-c2nonc2N)nc2c(C#CC(C)(C)O)ncc(OC3CCNCC3)c21`: the inhibition was 2.38%.

In the case of `COc1cccc(-c2c[nH]c3c(N/N=C/c4ccncc4)ncnc23)c1`, the inhibition was determined as 7.63%.

On to `Cc1ccc2c(-c3ccnc(Nc4ccccc4)n3)c(-c3ccc(F)cc3)nn2n1`, for which the inhibition came out at 6.22%.

With `COC(=O)Nc1nc2ccc(Oc3ccc(NC(=O)Nc4cccc(Cl)c4)cc3)cc2[nH]1`, the inhibition turned out to be 0.1%.

Turning to `COc1ccc(-c2cc(-c3c[nH]nc3-c3ccccn3)ccn2)cc1`, the inhibition was determined as 4.09%.

Consider `COc1cc(/C=N/Nc2ncnc3[nH]ncc23)ccc1O`, for which the inhibition amounted to 9.75%.

Consider `[O-][S+]1CCN(Cc2ccc(-c3ccc4ncnc(Nc5ccc(OCc6cccc(F)c6)c(Cl)c5)c4c3)o2)CC1`, for which the inhibition came to 1.74%.

Take `CCNC(=O)O[C@H]1CN[C@H](C#Cc2cc3ncnc(Nc4ccc(OCc5cccc(F)c5)c(Cl)c4)c3s2)C1`: the inhibition was 2.3%.

`CC1=C(C(=O)Nc2cc(Cl)c3[nH]ncc3c2)C(c2ccc(C(F)(F)F)cc2)CC(=O)N1` (stereo unspecified): the inhibition turned out to be 4.37%.

`c1ccc(-c2nc3n(c2-c2ccc4c(c2)OCO4)CCC3)nc1`: the inhibition was found to be 0.54%.

For `CCOc1ccc2c(-c3ccnc(Nc4cccc(C(F)(F)F)c4)n3)cnn2n1`, the inhibition turned out to be 2.21%.

As for `CCN1CCC(CC(=O)Nc2n[nH]c3nnc(-c4cccc(F)c4F)cc23)CC1`, the inhibition is 3.37%.

For the compound `COc1ccc2[nH]c3c4[nH]c5ccc(OC)cc5c4c4c(c3c2c1)C(=O)NC4=O`, the inhibition is 6.14%.

Turning to `COc1ccc(-c2oc3ncnc(N)c3c2-c2ccc(NC(=O)Nc3cc(C(F)(F)F)ccc3F)cc2)cc1`, the inhibition worked out at 5.14%.

Take `Fc1cccc(COc2ccc(Nc3ncnc4sc(-c5ccco5)cc34)cc2Cl)c1`: the inhibition came to 4%.

In the case of `COc1cc(N2CCN(C(C)C)CC2)ccc1Nc1nc(Nc2ccc(F)cc2C(N)=O)c2cc[nH]c2n1`, the inhibition worked out at 1.9%.

As for `CN(C)CCOc1ccc(-c2nc(-c3ccncc3)c(-c3ccc4c(c3)CC/C4=N\O)[nH]2)cc1`, the inhibition was found to be 2.07%.

`NC(=O)c1sc(-n2cnc3ccc(C(F)(F)F)cc32)cc1OCc1ccccc1Br`: the inhibition was 2.51%.

`Nc1nc(-c2cccc(Cl)c2)c(-c2ccc3ncccc3n2)s1`: the inhibition is 3.51%.

As for `CCCN1CCC(c2ccc(Nc3nc(Nc4cc(F)ccc4C(N)=O)c4cc[nH]c4n3)c(OC)c2)CC1`, the inhibition is 3.5%.

Take `CCn1cc(-c2ccnc3[nH]ccc23)c(-c2cccc(NC(=O)Nc3ccc(OCc4ccccc4)cc3)c2)n1`: the inhibition turned out to be 2.54%.

On to `NS(=O)(=O)c1ccc(Nc2ncc(-c3ccccc3)o2)cc1`, for which the inhibition amounted to 2.41%.

As to `CCCN(CCS(C)(=O)=O)Cc1ccc(-c2ccc3ncnc(Nc4ccc(OCc5cccc(F)c5)c(Cl)c4)c3c2)o1`, the inhibition worked out at 1.35%.

`CCN(CC)S(=O)(=O)c1ccc(OC)c(Nc2ncc(-c3ccccc3)o2)c1`: the inhibition came out at 3.51%.

In the case of `CS(=O)(=O)CCNCc1coc(-c2ccc3ncnc(Nc4ccc(OCc5ccccc5)cc4)c3c2)c1`, the inhibition is 2.9%.

Turning to `N#Cc1c(NC(=O)CN2CCOCC2)sc2c1CCCC2`, the inhibition is 3.64%.

For the compound `COc1cccc(-n2ncc3c(N/N=C/c4ccc(F)cc4)ncnc32)c1`, the inhibition was determined as 4.91%.

For the compound `O=C(O[C@H]1CN[C@H](C#Cc2cc3ncnc(Nc4ccc(Cc5ccccc5)cc4)c3s2)C1)N1CCOCC1`, the inhibition is 5.97%.

Turning to `COc1cc2c(cc1Nc1nc(Nc3ccsc3C(N)=O)c3cc[nH]c3n1)N(C(=O)CN(C)C)CCC2(C)C`, the inhibition worked out at 3.19%.

`CCc1nn2ncccc2c1-c1ccnc(NC2CC2)n1`: the inhibition amounted to 1.77%.

Take `Cc1ccc(O)cc1Nc1ccnc2cc(-c3ccccn3)ccc12`: the inhibition worked out at 12.5%.

Another assay has the same target. Particulars: at 1 µM.
For the compound `CNC(=O)c1cccc(C#Cc2cncnc2Nc2ccc(OCc3cccc(F)c3)c(Cl)c2)c1`, the inhibition is 1.17%.

For `Fc1ccc(-c2cc(-c3c[nH]nc3-c3ccccn3)ccn2)cc1`, the inhibition was determined as 2.43%.

On to `CN1CCC(n2cnc(-c3ccc(F)cc3)c2-c2ccnc(Nc3ccccc3)n2)CC1`, for which the inhibition is 7.18%.

Turning to `CCn1c(-c2nonc2N)nc2c(C#CC(C)(C)O)ncc(OC3CCNCC3)c21`, the inhibition was determined as 3.31%.

Regarding `COc1cccc(-c2c[nH]c3c(N/N=C/c4ccncc4)ncnc23)c1`, the inhibition was determined as 57.9%.

Regarding `Cc1ccc2c(-c3ccnc(Nc4ccccc4)n3)c(-c3ccc(F)cc3)nn2n1`, the inhibition stood at 49%.

For the compound `COC(=O)Nc1nc2ccc(Oc3ccc(NC(=O)Nc4cccc(Cl)c4)cc3)cc2[nH]1`, the inhibition was 1.79%.

Take `COc1ccc(-c2cc(-c3c[nH]nc3-c3ccccn3)ccn2)cc1`: the inhibition stood at 3.9%.

For `COc1cc(/C=N/Nc2ncnc3[nH]ncc23)ccc1O`, the inhibition was determined as 59.7%.

Take `[O-][S+]1CCN(Cc2ccc(-c3ccc4ncnc(Nc5ccc(OCc6cccc(F)c6)c(Cl)c5)c4c3)o2)CC1`: the inhibition came to 7.66%.

On to `CCNC(=O)O[C@H]1CN[C@H](C#Cc2cc3ncnc(Nc4ccc(OCc5cccc(F)c5)c(Cl)c4)c3s2)C1`, for which the inhibition stood at 2.43%.

As for `CC1=C(C(=O)Nc2cc(Cl)c3[nH]ncc3c2)C(c2ccc(C(F)(F)F)cc2)CC(=O)N1` (stereo unspecified), the inhibition came to 33.2%.

For `c1ccc(-c2nc3n(c2-c2ccc4c(c2)OCO4)CCC3)nc1`, the inhibition turned out to be 3.25%.

Consider `CCOc1ccc2c(-c3ccnc(Nc4cccc(C(F)(F)F)c4)n3)cnn2n1`, for which the inhibition worked out at 3.22%.

As to `CCN1CCC(CC(=O)Nc2n[nH]c3nnc(-c4cccc(F)c4F)cc23)CC1`, the inhibition came out at 3.76%.

As for `COc1ccc2[nH]c3c4[nH]c5ccc(OC)cc5c4c4c(c3c2c1)C(=O)NC4=O`, the inhibition came out at 36.5%.

Turning to `COc1ccc(-c2oc3ncnc(N)c3c2-c2ccc(NC(=O)Nc3cc(C(F)(F)F)ccc3F)cc2)cc1`, the inhibition is 41.2%.

As to `Fc1cccc(COc2ccc(Nc3ncnc4sc(-c5ccco5)cc34)cc2Cl)c1`, the inhibition turned out to be 3.74%.

Take `COc1cc(N2CCN(C(C)C)CC2)ccc1Nc1nc(Nc2ccc(F)cc2C(N)=O)c2cc[nH]c2n1`: the inhibition was determined as 3.73%.

Regarding `CN(C)CCOc1ccc(-c2nc(-c3ccncc3)c(-c3ccc4c(c3)CC/C4=N\O)[nH]2)cc1`, the inhibition was determined as 6.18%.

Regarding `NC(=O)c1sc(-n2cnc3ccc(C(F)(F)F)cc32)cc1OCc1ccccc1Br`, the inhibition is 3.45%.

`Nc1nc(-c2cccc(Cl)c2)c(-c2ccc3ncccc3n2)s1`: the inhibition worked out at 7.22%.

For `CCCN1CCC(c2ccc(Nc3nc(Nc4cc(F)ccc4C(N)=O)c4cc[nH]c4n3)c(OC)c2)CC1`, the inhibition worked out at 8.52%.

Take `CCn1cc(-c2ccnc3[nH]ccc23)c(-c2cccc(NC(=O)Nc3ccc(OCc4ccccc4)cc3)c2)n1`: the inhibition amounted to 18.7%.

As to `NS(=O)(=O)c1ccc(Nc2ncc(-c3ccccc3)o2)cc1`, the inhibition was found to be 4.76%.

With `CCCN(CCS(C)(=O)=O)Cc1ccc(-c2ccc3ncnc(Nc4ccc(OCc5cccc(F)c5)c(Cl)c4)c3c2)o1`, the inhibition is 4%.

On to `CCN(CC)S(=O)(=O)c1ccc(OC)c(Nc2ncc(-c3ccccc3)o2)c1`, for which the inhibition stood at 31.4%.

Consider `CS(=O)(=O)CCNCc1coc(-c2ccc3ncnc(Nc4ccc(OCc5ccccc5)cc4)c3c2)c1`, for which the inhibition stood at 11.5%.

In the case of `N#Cc1c(NC(=O)CN2CCOCC2)sc2c1CCCC2`, the inhibition turned out to be 3.64%.

Regarding `COc1cccc(-n2ncc3c(N/N=C/c4ccc(F)cc4)ncnc32)c1`, the inhibition came to 18.2%.

`O=C(O[C@H]1CN[C@H](C#Cc2cc3ncnc(Nc4ccc(Cc5ccccc5)cc4)c3s2)C1)N1CCOCC1`: the inhibition worked out at 48.5%.

For `COc1cc2c(cc1Nc1nc(Nc3ccsc3C(N)=O)c3cc[nH]c3n1)N(C(=O)CN(C)C)CCC2(C)C`, the inhibition came out at 6.26%.

In the case of `CCc1nn2ncccc2c1-c1ccnc(NC2CC2)n1`, the inhibition was determined as 3.32%.

As for `Cc1ccc(O)cc1Nc1ccnc2cc(-c3ccccn3)ccc12`, the inhibition was 61.8%.
